# Measured values as given in PMC11062922 (Nature Chemical Biology, 2023).
# Like-named read-outs stand apart in the source and are kept apart here.
# Tests used:
# Set-up in all cases: species or system human, MV4-11 + K-562 + COLO205 + SK-N-BE2 + OVCAR-8
# ACVR1B = details: read-out: apparent Kd, n = 1
# CLK1 = details: read-out: apparent Kd; compound concentrations:100 nM and 1000 nM (sheet 'Samples'); n = 1
# CLK4 = details: read-out: apparent Kd; compound concentrations:100 nM and 1000 nM (sheet 'Samples'); n = 1
# CSNK1E = details: read-out: apparent Kd, n = 1
# DYRK1A = details: read-out: apparent Kd; compound concentrations:100 nM and 1000 nM (sheet 'Samples'); n = 1
# ILK = details: read-out: apparent Kd; compound concentrations:100 nM and 1000 nM (sheet 'Samples'); n = 1
# MAP2K1 = details: read-out: apparent Kd; compound concentrations:100 nM and 1000 nM (sheet 'Samples'); n = 1
# MAP2K2 = details: read-out: apparent Kd; compound concentrations:100 nM and 1000 nM (sheet 'Samples'); n = 1
# MAPK14 = details: read-out: apparent Kd, n = 1
# MAPKAPK2 = details: read-out: apparent Kd, n = 1
# NNT = details: read-out: apparent Kd; compound concentrations:100 nM and 1000 nM (sheet 'Samples'); n = 1
# PIP4K2C = details: read-out: apparent Kd; compound concentrations:100 nM and 1000 nM (sheet 'Samples'); n = 1
# STK26 = details: read-out: apparent Kd; compound concentrations:100 nM and 1000 nM (sheet 'Samples'); n = 1
# CSNK1D = details: read-out: apparent Kd, n = 1
# PIK3CA = details: read-out: apparent Kd; compound concentrations:100 nM and 1000 nM (sheet 'Samples'); n = 1
# PIK3CD = details: read-out: apparent Kd; compound concentrations:100 nM and 1000 nM (sheet 'Samples'); n = 1
# PRKD2 = details: read-out: apparent Kd, n = 1
# PRKD3 = details: read-out: apparent Kd, n = 1
# PSMC3 = details: read-out: apparent Kd; compound concentrations:100 nM and 1000 nM (sheet 'Samples'); n = 1
# TGFBR1 = details: read-out: apparent Kd, n = 1
# NQO1 = details: read-out: apparent Kd; compound concentrations: 100 nM and 1000 nM (sheet 'Samples'), CATDS: 9.3669265888158104E-2; n = 1
# RIPK2 = details: read-out: apparent Kd, compound concentrations: 100 nM and 1000 nM (sheet 'Samples'), n = 1
# TGFBR2 = details: read-out: apparent Kd; compound concentrations: 100 nM and 1000 nM (sheet 'Samples'), CATDS: 0.106428788110752; n = 1
# ACVR2B = details: read-out: apparent Kd; compound concentrations: 100 nM and 1000 nM (sheet 'Samples'), CATDS: 4.1971231951758399E-2; n = 1
# CSNK1A1 = details: read-out: apparent Kd; compound concentrations: 100 nM and 1000 nM (sheet 'Samples'), CATDS: 3.7842664233860401E-2; n = 1
# DDR1 = details: read-out: apparent Kd; compound concentrations: 100 nM and 1000 nM (sheet 'Samples'), CATDS: 5.25374061654219E-2; n = 1
# DDR2 = details: read-out: apparent Kd; compound concentrations: 100 nM and 1000 nM (sheet 'Samples'), CATDS: 4.2392371826783903E-2; n = 1
# GAK = details: read-out: apparent Kd; compound concentrations: 100 nM and 1000 nM (sheet 'Samples'), CATDS: 0.17328918321310699; n = 1
# MAPK10 = details: read-out: apparent Kd; compound concentrations: 100 nM and 1000 nM (sheet 'Samples'), CATDS: 0.12973795747386199; n = 1
# MAPK8 = details: read-out: apparent Kd; compound concentrations: 100 nM and 1000 nM (sheet 'Samples'), CATDS: 3.7066716076187299E-2; n = 1
# MAPK9 = details: read-out: apparent Kd; compound concentrations: 100 nM and 1000 nM (sheet 'Samples'), CATDS: 0.1157117766231; n = 1
# PKN3 = details: read-out: apparent Kd; compound concentrations: 100 nM and 1000 nM (sheet 'Samples'), CATDS: 3.6917744645490899E-2; n = 1
# [1] = compound concentrations:100 nM and 1000 nM (sheet 'Samples')
smiles,measurement,setting,value
Nc1nc(-c2ccc(F)cc2)c(-c2ccc3ncccc3n2)s1 [GW785804X],potency estimated from few doses,ACVR1B; [1],57.9 nM
same,potency estimated from few doses,CLK1,997 nM
same,potency estimated from few doses,CLK4,1100 nM
same,potency estimated from few doses,CSNK1E; [1],2400 nM
same,potency estimated from few doses,DYRK1A,1970 nM
same,potency estimated from few doses,ILK,2080 nM
same,potency estimated from few doses,MAP2K1,1910 nM
same,potency estimated from few doses,MAP2K2,2060 nM
same,potency estimated from few doses,MAPK14; [1],567 nM
same,potency estimated from few doses,MAPKAPK2; [1],1410 nM
same,potency estimated from few doses,NNT,164 nM
same,potency estimated from few doses,PIP4K2C,2210 nM
same,potency estimated from few doses,STK26,2330 nM
Cc1cc(Nc2nc(-c3cccc(C)n3)nc3ccccc23)ccn1 [GW872411X],potency estimated from few doses,ACVR1B; [1],471 nM
same,potency estimated from few doses,CSNK1D; [1],1530 nM
same,potency estimated from few doses,CSNK1E; [1],1700 nM
same,potency estimated from few doses,ILK,1610 nM
same,potency estimated from few doses,MAP2K1,2130 nM
same,potency estimated from few doses,MAP2K2,1690 nM
same,potency estimated from few doses,PIK3CA,247 nM
same,potency estimated from few doses,PIK3CD,155 nM
same,potency estimated from few doses,PRKD2; [1],4.12 nM
same,potency estimated from few doses,PRKD3; [1],6.25 nM
same,potency estimated from few doses,PSMC3,1810 nM
same,potency estimated from few doses,TGFBR1; [1],182 nM
Nc1nc(-c2ccccn2)c(-c2ccc3ncccc3n2)s1 [GW693481X],potency estimated from few doses,"ACVR1B; compound concentrations: 100 nM and 1000 nM (sheet 'Samples'), CATDS: 0.44423819438106199",18.9 nM
same,potency estimated from few doses,"CSNK1D; compound concentrations: 100 nM and 1000 nM (sheet 'Samples'), CATDS: 0.10134290714946401",1410 nM
same,potency estimated from few doses,NQO1,1850 nM
same,potency estimated from few doses,"PRKD2; compound concentrations: 100 nM and 1000 nM (sheet 'Samples'), CATDS: 9.0452620049035204E-2",2110 nM
same,potency estimated from few doses,"PRKD3; compound concentrations: 100 nM and 1000 nM (sheet 'Samples'), CATDS: 9.3266966311560201E-2",1880 nM
same,potency estimated from few doses,RIPK2; CATDS: 0.125372096454309,727 nM
same,potency estimated from few doses,"TGFBR1; compound concentrations: 100 nM and 1000 nM (sheet 'Samples'), CATDS: 0.486387422395817",16 nM
same,potency estimated from few doses,TGFBR2,1200 nM
Nc1nccc(-c2c(-c3ccc(F)cc3)nn3cc(C(F)(F)F)ccc23)n1 [GW568326X],potency estimated from few doses,"ACVR1B; compound concentrations: 100 nM and 1000 nM (sheet 'Samples'), CATDS: 0.37925228743827699",526 nM
same,potency estimated from few doses,"CSNK1D; compound concentrations: 100 nM and 1000 nM (sheet 'Samples'), CATDS: 0.232202944333886",1310 nM
same,potency estimated from few doses,"MAPK14; compound concentrations: 100 nM and 1000 nM (sheet 'Samples'), CATDS: 0.251383978494441",1100 nM
same,potency estimated from few doses,"TGFBR1; compound concentrations: 100 nM and 1000 nM (sheet 'Samples'), CATDS: 0.196901676551059",2000 nM
Cc1ccc2c(-c3ccnc(Nc4ccccc4)n3)c(-c3ccc(F)cc3)nn2n1 [GW833373X],potency estimated from few doses,"ACVR1B; compound concentrations: 100 nM and 1000 nM (sheet 'Samples'), CATDS: 8.2410499697195994E-2",193 nM
same,potency estimated from few doses,ACVR2B,1090 nM
same,potency estimated from few doses,CSNK1A1,1640 nM
same,potency estimated from few doses,"CSNK1D; compound concentrations: 100 nM and 1000 nM (sheet 'Samples'), CATDS: 5.8055493904437101E-2",418 nM
same,potency estimated from few doses,"CSNK1E; compound concentrations: 100 nM and 1000 nM (sheet 'Samples'), CATDS: 4.09740757969334E-2",1190 nM
same,potency estimated from few doses,DDR1,543 nM
same,potency estimated from few doses,DDR2,1050 nM
same,potency estimated from few doses,GAK,56.5 nM
same,potency estimated from few doses,MAPK10,87.1 nM
same,potency estimated from few doses,"MAPK14; compound concentrations: 100 nM and 1000 nM (sheet 'Samples'), CATDS: 0.11490787983313",106 nM
same,potency estimated from few doses,MAPK8,1800 nM
same,potency estimated from few doses,MAPK9,105 nM
same,potency estimated from few doses,"MAPKAPK2; compound concentrations: 100 nM and 1000 nM (sheet 'Samples'), CATDS: 0.100968971541066",132 nM
same,potency estimated from few doses,PKN3,1840 nM
same,potency estimated from few doses,"PRKD2; compound concentrations: 100 nM and 1000 nM (sheet 'Samples'), CATDS: 5.3704736783425001E-2",511 nM
same,potency estimated from few doses,"PRKD3; compound concentrations: 100 nM and 1000 nM (sheet 'Samples'), CATDS: 4.4266829697393303E-2",906 nM
same,potency estimated from few doses,RIPK2; CATDS: 5.33565185229085E-2,520 nM
same,potency estimated from few doses,"TGFBR1; compound concentrations: 100 nM and 1000 nM (sheet 'Samples'), CATDS: 4.4217762618850402E-2",909 nM
